Experimental findings from PubChem BioAssay (NCATS) are described below.

Results filed as inconclusive are left out. A call without a number means that no potency is given here. A number with no mark means an inactive call. Activity calls are given as the source filed them. Calls follow the shape of the dose curve; as a rule, active = well fitted inhibition curve with a large enough effect in the repeat runs; inconclusive = weak or mixed curves; inactive = flat fitted curve, though single readings scatter. *1 amine or outer side, *2 acyl side, *3 side chain or, on linkers, in order; H or OH if unused. Where a SMILES comes first, the peptide text is derived from it. Bridges are numbered along the chain shown (N, C = ends). [ ]: non-standard residue; d: D form. The star is where a group is joined. ξ: configuration not given here. X10 = NC1=NCCC(C(N[*:1])C(=O)[*:2])N1; ΔAla(3-NHCONH2) = NC(=O)NC=C(N)C(=O)O; ξβ3hOrn = NCCCC(N)CC(=O)*; Dap = NC[CH](N)C(=O)O
Potency is read from the fitted curve at half-maximal effect.

Cytochrome P450 2D6 (Homo sapiens), sequence (P10635 whole entry, looked up): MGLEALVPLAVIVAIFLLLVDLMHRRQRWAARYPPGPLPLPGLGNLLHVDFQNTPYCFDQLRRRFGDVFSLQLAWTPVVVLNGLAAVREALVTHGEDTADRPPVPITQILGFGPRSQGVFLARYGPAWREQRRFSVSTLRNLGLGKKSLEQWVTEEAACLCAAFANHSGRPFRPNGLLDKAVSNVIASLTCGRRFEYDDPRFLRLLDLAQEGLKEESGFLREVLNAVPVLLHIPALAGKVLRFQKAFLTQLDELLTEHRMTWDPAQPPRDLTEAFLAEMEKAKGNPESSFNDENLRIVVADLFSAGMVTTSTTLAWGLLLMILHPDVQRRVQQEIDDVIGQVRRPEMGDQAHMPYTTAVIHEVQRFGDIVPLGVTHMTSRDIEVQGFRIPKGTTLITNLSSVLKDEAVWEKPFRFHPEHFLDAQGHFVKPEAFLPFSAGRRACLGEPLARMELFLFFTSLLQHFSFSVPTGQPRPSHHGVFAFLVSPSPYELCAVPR

The experiment concerns the target Cytochrome P450 2D6 (Homo sapiens) (UniProt P10635). Briefly: Cytochrome P450 family 2 subfamily D member 6 (CYP2D6) small molecule antagonists: luciferase biochemical (cell-free) qHTS assay (AID 1645840). Also: nearly all actives have a fitted effect of over 55% in size. Conditions: P450-Glo CYP2D6 enzyme, luciferin luminescence, 1 h; series mostly up to 57.4 µM. How it is done:
National Center for Advancing Translational Sciences [NCATS] Assay Overview: Cytochrome P450 (CYP) enzymes are membrane-bound hemeproteins that play a key role in metabolism of drugs and xenobiotics. Assaying the effect of chemicals on CYP isozymes is useful to minimize the adverse drug reactions and toxicities in drug development process. Chemical compounds were tested for their effect on CYP enzyme activities by using P450-Glo (TM) screening systems (Promega Corporation, Madison, WI). These systems provide a luminescent method containing proluciferin substrates and are converted to luciferin products by CYP isozymes. The luciferin products formed are detected with a luciferin detection reagent, and the amount of light produced is proportional to CYP activity. P450-Glo (TM) CYP2D6 screening system (Catalog. No. V9890) was used to detect the compounds that interfere in CYP2D6 activity.
Assay Protocol Summary: Two ul of enzyme-substrate mix was dispensed into medium binding white/solid 1536-well plates (Greiner Bio-One North America Inc., Monroe, NC) using a Flying Reagent Dispenser (FRD, Aurora Discovery, San Diego, CA). […] The assay plates were incubated at room temperature for 10 min. Then 2 ul of NADPH regeneration solution was added to each well of the assay plates using an FRD and incubated at room temperature for 1 h. The reaction was stopped by adding 4 ul of detection reagent using an FRD and after 20 min incubation at room temperature, the luminescence signal was measured using a ViewLux plate reader (Perkin Elmer, Shelton, CT). Data were expressed as relative luminescence units.
In the case of `COc1ccc(CCC(C)=O)cc1`, the Potency result was “inactive”.

As to `Nc1nc2ccccc2n1Cc1ccc(F)cc1`, the Potency was 0.0977 µM (active).

Turning to `Cc1cccc(N(C)C(=S)Oc2ccc3c(c2)C2CCC3C2)c1` (stereo not given), the Potency entry is “inactive”.

`Cc1cc(O)c2c(O)c3c(O)cccc3cc2c1`: the Potency entry is “inactive”.

On to `COC(=O)/C=C(/C)N`, for which the Potency result is “inactive”.

As for `NC(=O)C1(N2CCCCC2)CCN(CCCN2c3ccccc3CCc3ccc(Cl)cc32)CC1`, the Potency was 2.45 µM (active).

As for `Cc1sccc1Br`, the Potency entry was “inactive”.

`Cc1cccc(N(C)C(=S)Oc2ccc3c(c2)CCC3)c1`: the Potency result was “inactive”.

Turning to `CCOC(=O)Oc1ccc(CCNC(=O)[C@H](CCSC)NC(C)=O)cc1OC(=O)OCC`, the Potency entry is “inactive”.

In the case of `Cc1ccc(-c2ccccc2C#N)cc1`, the Potency entry is “inactive”.

`CC(C)(C)c1cc(C=O)cc(C(C)(C)C)c1O`: the Potency result is “inactive”.

In the case of `Cc1c(F)cc2c(=O)c(C(=O)O)cn3c2c1CCC3C` (stereo not given), the Potency entry was “inactive”.

On to `CC(=O)N[C@@H](CO)C(=O)N[C@@H](CC(=O)O)C(=O)N[C@@H](CCCCN)C(=O)N1CCC[C@H]1C(=O)O` (Ac-SDKP-OH), for which the Potency entry was “inactive”.

For the compound `COC(=O)C1=C(C)NC(COC(N)=O)=C(C(=O)OC(C)C)C1c1cccc(Cl)c1Cl` (stereo not given), the Potency was 19.5 µM (active).

Take `C1N2CN3CN1CN(C2)C3`: the Potency result is “inactive”.

For `O=C(CCCCCCCCC#CI)Oc1ccccc1`, the Potency is 5.42 µM (active).

On to `CN1[C@@H]2CC[C@H]1CC(NC(=O)n1c(=O)[nH]c3ccccc31)C2` (stereo not given in full), for which the Potency is 1.55 µM (active).

Regarding `C[C@H](CN1CCCC1)C(=O)c1ccc(C(F)(F)F)cc1`, the Potency is 2.19 µM (active).

In the case of `NS(=O)(=O)c1cc(C(=O)NN2C[C@H]3[C@H]4CCC(C4)[C@H]3C2)ccc1Cl`, the Potency result was “inactive”.

With `CCC(C(=O)OCCN1CCOC(c2ccccc2)C1C)c1ccccc1` (stereo not given), the Potency was 1.74 µM (active).

`C[C@@H](O[C@H]1OCCN(Cc2n[nH]c(=O)[nH]2)[C@H]1c1ccc(F)cc1)c1cc(C(F)(F)F)cc(C(F)(F)F)c1`: the Potency is 20.4 µM (active).

Turning to `CC(=O)/C=C/C=C1/C2CCC(C2)C1(C)C` (stereo not given), the Potency is 17.4 µM (active).

Consider `COc1cc(S(N)(=O)=O)cc(C(=O)O)c1OC`, for which the Potency result is “inactive”.

As to `CN=C(N)NC(=O)Nc1c(C)cccc1C`, the Potency entry was “inactive”.

Turning to `O=C(O)Cc1ccc(OCCNC[C@H](O)c2ccccc2)cc1`, the Potency result was “inactive”.

With `COCCc1ccccn1`, the Potency entry was “inactive”.

In the case of `Cc1nc(N)nc(N)c1-c1ccc(Cl)c(Cl)c1`, the Potency is 0.871 µM (active).

Take `CC(=O)O[C@@H]1C(=O)O[C@@H]2[C@H]1OC(=O)[C@@H]2OC(C)=O`: the Potency entry is “inactive”.

With `COC(=O)CCCCC(CCSS/C(CCO)=C(\C)N(C=O)Cc1cnc(C)nc1N)SC(C)=O` (stereo not given), the Potency result was “inactive”.

Consider `NCCCC(N)CC(=O)NCC1NC(=O)C(CO)NC(=O)C(N)CNC(=O)C(C2CCN=C(N)N2)NC(=O)C(=CNC(N)=O)NC1=O` (stereo not drawn) (H-[Dap]S[Dap](ξβ3hOrn)[ΔAla(3-NHCONH2)][X10]; lactam 1-C; configuration not given here), for which the activity change, negative = inhibition was 0.741% [at 0.91 µM].

With `NC(=O)COCCN1CCN(C(c2ccccc2)c2ccc(Cl)cc2)CC1` (stereo not given), the Potency result was “inactive”.

Take `CN(C)CCN(Cc1ccsc1)c1ccccn1`: the Potency was 6.92 µM (active).

Regarding `CCC(=O)O[C@H]1[C@H](O[C@@H]2[C@@H](C)[C@H](O[C@H]3C[C@@](C)(OC)[C@@H](O)[C@H](C)O3)[C@@H](C)C(=O)O[C@H](CC)[C@@](C)(O)[C@H](O)[C@@H](C)C(=O)[C@H](C)C[C@@]2(C)O)O[C@H](C)C[C@@H]1N(C)C`, the Potency entry is “inactive”.

For `O=C1NC(c2ccccc2)(c2ccccc2)C(=O)N1COP(=O)(O)O`, the Potency entry is “inactive”.

For the compound `C[C@@H](C1=C(CCN(C)C)Cc2ccccc21)c1ccccn1`, the Potency is 11 µM (active).

Take `CC[N+](CC)(CC)CCOC(=O)C(C1CCCC1)C1CCCC1`: the Potency was 3.09 µM (active).

With `CCCC(=O)OCOC(=O)C1=C(C)NC(C)=C(C(=O)OC)C1c1cccc(Cl)c1Cl` (stereo not given), the Potency was 16.2 µM (active).

Consider `CCCC(=O)Nc1ccc(O)c(C(C)=O)c1`, for which the Potency result is “inactive”.

`COc1cc(C(=O)OC(COCCC(C)C)CN2CCOCC2)cc(OC)c1OC` (stereo not given): the Potency result was “inactive”.

On to `Cc1ccc(/C=N/n2c(-c3ccccc3)csc2=S)cc1`, for which the Potency entry is “inactive”.
